Reference: PubChem BioAssay AID1159580 (chemical genetic matrix, 2015)
Hit rate of the full screen: of about 5,500 compounds, about 2,000 (36%) were called active. Inconclusive results (about 18%) are left out. No stated cut-off is given here; in the data, active means normalized growth mostly below about 0.91 (no sharp cut-off); inconclusive means no clear call, values can overlap the other calls; inactive means mostly above about 0.92. The list shows a part of the results.

Assay: chemical genetic growth profiling, strain panel (AID 1159580);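 further: tested at 20 µM; growth read once vehicle control cultures reached saturation at 30 °C; 1 = growth at the plate median or of vehicle wells; lower values mean less growth of the strain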
Conditions: growth OD

Measured: normalized growth

CC[C@H](C)C(=O)O[C@H]1C[C@@H](C)C=C2C=C[C@H](C)[C@H](CC[C@@H]3C[C@@H](O)CC(=O)O3)[C@H]21
inactive: S. cerevisiae deletion strains, locus YJR075W, strain HOC1, active compounds read low 0.997 | S. cerevisiae deletion strains, locus YKL009W, strain mrt4, active compounds read low 0.959 | S. cerevisiae deletion strains, locus YKL068W, active compounds read low 0.988 | S. cerevisiae deletion strains, locus YKL085W, strain MDH1 (second series), active compounds read low 0.993 | S. cerevisiae deletion strains, locus YKL085W, strain MDH1, active compounds read low 0.993 | S. cerevisiae deletion strains, locus YKL160W, strain elf1, active compounds read low 1 | S. cerevisiae deletion strains, locus YKL190W, strain CNB1, active compounds read low 0.992 | S. cerevisiae deletion strains, locus YKR001C, strain vps1, active compounds read low 0.986 | S. cerevisiae deletion strains, locus YKR026C, strain gcn3, active compounds read low 0.999 | S. cerevisiae deletion strains, locus YKR091W, strain srl3, active compounds read low 1 | S. cerevisiae deletion strains, locus YLL001W, strain dnm1, active compounds read low 1.02 | S. cerevisiae deletion strains, locus YLL026W, active compounds read low 1.01 | S. cerevisiae deletion strains, locus YLL041C, strain sdh2, active compounds read low 1 | S. cerevisiae deletion strains, locus YLR027C, strain aat2, active compounds read low 1.01 | S. cerevisiae deletion strains, locus YLR039C, strain RIC1, active compounds read low 0.971 | S. cerevisiae deletion strains, locus YLR058C, strain SHM2, active compounds read low 0.957 | S. cerevisiae deletion strains, locus YLR102C, strain apc9, active compounds read low 0.994 | S. cerevisiae deletion strains, locus YLR113W, strain HOG1, active compounds read low 1 | S. cerevisiae deletion strains, locus YLR221C, strain rsa3, active compounds read low 1.01 | S. cerevisiae deletion strains, locus YLR258W, strain gsy2, active compounds read low 1.01 | S. cerevisiae deletion strains, locus YLR262C, strain YPT6 (second series), active compounds read low 1.11 | S. cerevisiae deletion strains, locus YLR262C, strain YPT6, active compounds read low 0.916 | S. cerevisiae deletion strains, locus YLR268W, strain sec22, active compounds read low 1.06 | S. cerevisiae deletion strains, locus YLR320W, strain mms22, active compounds read low 0.992 | S. cerevisiae deletion strains, locus YLR330W, strain CHS5, active compounds read low 0.969 | S. cerevisiae deletion strains, locus YLR342W, strain FKS1 (second series), active compounds read low 0.968 | S. cerevisiae deletion strains, locus YLR342W, strain FKS1, active compounds read low 1 | S. cerevisiae deletion strains, locus YLR357W, strain rsc2, active compounds read low 0.908 | S. cerevisiae deletion strains, locus YLR370C, strain arc18, active compounds read low 1.02 | S. cerevisiae deletion strains, locus YLR371W, strain rom2, active compounds read low 0.982 | S. cerevisiae deletion strains, locus YLR384C, strain iki3, active compounds read low 1.01 | S. cerevisiae deletion strains, locus YLR418C, strain cdc73, active compounds read low 0.908 | S. cerevisiae deletion strains, locus YML016C, strain PPZ1, active compounds read low 0.977 | S. cerevisiae deletion strains, locus YML032C, strain rad52, active compounds read low 1.01 | S. cerevisiae deletion strains, locus YML120C, strain ndi1, active compounds read low 1.01 | S. cerevisiae deletion strains, locus YML124C, strain tub3, active compounds read low 0.98 | S. cerevisiae deletion strains, locus YMR058W, strain fet3, active compounds read low 1 | S. cerevisiae deletion strains, locus YMR078C, strain ctf18, active compounds read low 0.987 | S. cerevisiae deletion strains, locus YMR125W, strain sto1, active compounds read low 0.984 | S. cerevisiae deletion strains, locus YMR129W, active compounds read low 1.01 | S. cerevisiae deletion strains, locus YMR205C, strain PFK2, active compounds read low 1 | S. cerevisiae deletion strains, locus YMR223W, strain ubp8, active compounds read low 0.948 | S. cerevisiae deletion strains, locus YMR231W, strain pep5, active compounds read low 0.998 | S. cerevisiae deletion strains, locus YMR263W, strain SAP30, active compounds read low 0.987 | S. cerevisiae deletion strains, locus YMR307W, strain GAS1, active compounds read low 0.984 | S. cerevisiae deletion strains, locus YNL067W, strain RPL9B, active compounds read low 1.01 | S. cerevisiae deletion strains, locus YNL071W, strain lat1, active compounds read low 1.01 | S. cerevisiae deletion strains, locus YNL128W, strain TEP1, active compounds read low 0.97 | S. cerevisiae deletion strains, locus YNL153C, strain GIM3, active compounds read low 1.02 | S. cerevisiae deletion strains, locus YNL183C, strain NPR1, active compounds read low 0.939 | S. cerevisiae deletion strains, locus YNL209W, strain ssb2, active compounds read low 1.01 | S. cerevisiae deletion strains, locus YNL233W, strain BNI4, active compounds read low 1.01 | S. cerevisiae deletion strains, locus YNL248C, strain rpa49, active compounds read low 1.01 | S. cerevisiae deletion strains, locus YNL250W, strain rad50, active compounds read low 0.958 | S. cerevisiae deletion strains, locus YNL271C, strain bni1, active compounds read low 0.994 | S. cerevisiae deletion strains, locus YNL298W, strain CLA4, active compounds read low 0.99 | S. cerevisiae deletion strains, locus YNL307C, strain MCK1, active compounds read low 0.948 | S. cerevisiae deletion strains, locus YNL322C, strain KRE1 (second series), active compounds read low 1.02 | S. cerevisiae deletion strains, locus YNL322C, strain KRE1, active compounds read low 0.986 | S. cerevisiae deletion strains, locus YNR049C, strain mso1, active compounds read low 1.01 | S. cerevisiae deletion strains, locus YNR052C, strain pop2, active compounds read low 0.999 | S. cerevisiae deletion strains, locus YOL006C, strain TOP1, active compounds read low 0.953 | S. cerevisiae deletion strains, locus YOL012C, strain htz1 0.797 | S. cerevisiae deletion strains, locus YOL147C, strain pex11, active compounds read low 0.986 | S. cerevisiae deletion strains, locus YOR001W, strain rrp6, active compounds read low 1.02 | S. cerevisiae deletion strains, locus YOR061W, strain CKA2, active compounds read low 0.964 | S. cerevisiae deletion strains, locus YOR069W, strain VPS5, active compounds read low 0.981 | S. cerevisiae deletion strains, locus YOR070C, strain gyp1, active compounds read low 1 | S. cerevisiae deletion strains, locus YOR080W, strain dia2, active compounds read low 0.998 | S. cerevisiae deletion strains, locus YOR083W, strain WHI5, active compounds read low 1 | S. cerevisiae deletion strains, locus YOR106W, strain vam3, active compounds read low 0.99 | S. cerevisiae deletion strains, locus YOR136W, strain idh2, active compounds read low 0.98 | S. cerevisiae deletion strains, locus YOR144C, strain elg1, active compounds read low 0.993 | S. cerevisiae deletion strains, locus YOR184W, strain ser1, active compounds read low 0.94 | S. cerevisiae deletion strains, locus YOR231W, strain MKK1, active compounds read low 0.983 | S. cerevisiae deletion strains, locus YOR265W, strain rbl2, active compounds read low 1.01 | S. cerevisiae deletion strains, locus YOR270C, strain vph1, active compounds read low 0.881 | S. cerevisiae deletion strains, locus YOR290C, strain snf2, active compounds read low 1.02 | S. cerevisiae deletion strains, locus YOR316C, strain cot1, active compounds read low 0.993 | S. cerevisiae deletion strains, locus YPL051W, strain arl3, active compounds read low 0.999 | S. cerevisiae deletion strains, locus YPL055C, strain LGE1, active compounds read low 0.939 | S. cerevisiae deletion strains, locus YPL078C, strain atp4, active compounds read low 1.01 | S. cerevisiae deletion strains, locus YPL106C, strain sse1, active compounds read low 1.06 | S. cerevisiae deletion strains, locus YPL240C, strain hsp82, active compounds read low 1.01 | S. cerevisiae deletion strains, locus YPL241C, strain CIN2, active compounds read low 0.979 | S. cerevisiae deletion strains, locus YPL256C, strain CLN2, active compounds read low 1.02 | S. cerevisiae deletion strains, locus YPR119W, strain clb2, active compounds read low 0.986 | S. cerevisiae deletion strains, locus YPR141C, strain kar3, active compounds read low 0.971 | S. cerevisiae deletion strains, locus YPR163C, strain tif3, active compounds read low 0.995 | S. cerevisiae deletion strains, locus YPR167C, strain met16, active compounds read low 0.99 | S. cerevisiae deletion strains, strain wtn01, active compounds read low 1.01 | S. cerevisiae strains, strain wild type, active compounds read low 0.963
